This is an account of results in the supplement of paper PMC11417369.

± gives the standard deviation of the averaged measurements. The full ranking holds about 25,000 sequences; the median of “ln(normalized median fluorescence intensity)” is about 8.9, and the highest 2% start at about 10. The sample as a whole holds a higher share of the highest values than the screen did.

For the experiment, the system named is PfAP2-LT AP2 domain (GST-tagged). In words: gcPBM binding intensity (ln(normalized median fluorescence intensity)); higher = stronger DNA binding. The method in brief: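 DNA-binding domains from P. falciparum, fused to GST and produced in E. coli, were put on an Agilent 4 × 180k double-stranded probe array for 1 h in 1× PBS holding 1% milk, 0.2 mg/ml BSA, 0.5% salmon testes DNA and 0.03% Triton X-100. Probes were primer-extended, 36 bp long and drawn from intergenic genomic regions, with negative controls included. After Alexa488 anti-GST antibody detection and a 488 nm scan, binding intensity was set as the highest Masliner-normalised natural-log median intensity across replicate spots of either probe orientation.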
For the sequence “AAAACAAACAGACACACACACATATTTATATTTATA [CACACA_site7681]”, the “gcPBM binding intensity (ln)” value amounted to 9.79 ± 0.4. Take “AAGAAAATAAAAAGGTAAATATGTATAAATAAATAA [TGCATGCA_negctrl_site88]”: the “gcPBM binding intensity (ln)” value is 8.71 ± 0.47. The result for “ATAAAAAAGAAACAAACACACATACATACAAACAAA [CACACA_site4256]” reads 9.47 ± 0.33. The result for “TTAATATAAGCAAATACACACACACCGATATATATA [CACACA_site9269]” reads 9.8 ± 0.26.

Regarding “AAAATACAGAAACACACACACACACCCATATATATA [CACACA_site3559]”, the “gcPBM binding intensity (ln)” value was determined as 10.31 ± 0.014. The result for “CACAAACACCCAAACACACACACACCGACATACATA [CACACA_site4410]” reads 10.1 ± 0.46. The figure for “CACCCACCCACATACACACACATACACATATATATA [CACACA_site1722]” is 10 ± 0.22; for “TCATATGTGAAACACACACACACACCCAAAAAAACA [CACACA_site3247]” it is 10.06 ± 0.028. On to “AAAAAAAAAAAAAACACACACACAAAAAAAAATATA [CACACA_site1104]”, for which the “gcPBM binding intensity (ln)” value came to 9.68 ± 0.35. The figure for “ACAATTTATATTATATGTACTTAAAAAGTTCGTAAA [XGTACX_site6421]” is 8.47 ± 0.27; for “TATATATAATTATAAGAACACACATATATATATATA [CACACA_site8786]” it is 9.46 ± 0.36. The figure for “AGAAAGAAAGAATACACACACACATATATATATATC [CACACA_site3744]” is 9.95 ± 0.3; for “AATAGAATAATCCTTACACACACACCCACACGAATA [CACACA_site8053]” it is 9.87 ± 0.16. As for “TACATTTTATGCATTTGTACACAAATAAATAAATAA [XGTACX_site2652]”, the “gcPBM binding intensity (ln)” value worked out at 8.49 ± 0.42. The result for “TACAGATACGGACACACACACACACCCAGACAAAAA [CACACA_site4432]” reads 10.2 ± 0.46. The figure for “TTATATATACCATAATGTACTCTATTATATAAAAAA [XGTACX_site7464]” is 8.41 ± 0.4; for “ATCGTAGTATAATATGAACACACACCCACCCACAAA [CACACA_site8616]” it is 9.71 ± 0.29; for “AATAATTGTTAAAGCTGTACAATACTTATATAAGAA [XGTACX_site5729]” it is 8.77 ± 0.45. As for ATATATTTCAAAGGGGTGCAGGCATATTTAAGCAAA, the “gcPBM binding intensity (ln)” value was 8.69 ± 0.49. In the case of “AAAAGGAACAGACACACACACATATATATATATATA [CACACA_site3587]”, the “gcPBM binding intensity (ln)” value amounted to 10.3 ± 0.29. Consider “TTTTGAAGAAAATTCTTTTTTTTTTTTTTTTGTAAA [CACACA_negctrl_site102]”, for which the “gcPBM binding intensity (ln)” value turned out to be 7.76 ± 0.65.

As for “TCATAGTATGGACACACACACACACCCATATATATA [CACACA_site5033]”, the “gcPBM binding intensity (ln)” value was determined as 10 ± 0.25. In the case of “ATTTGGCATGGACACACACACACACCGACAGACATA [CACACA_site4491]”, the “gcPBM binding intensity (ln)” value is 10 ± 0.27. The result for “AGCACACGCAGACACACACACACACGCACACGCACA [CACACA_site6306]” reads 10.3 ± 0.23; that for “TAAACAGAAGCACATACACACACTCAAAAAAAAAAA [CACACA_site3051]”, 9.53 ± 0.39; that for “CATACAGATATATATACACACATACAGATAAATACA [CACACA_site4592]”, 9.3 ± 0.28. The result for “TCTTATCCATATATTACACACTATATATAGAAATTA [CACACA_site291]” reads 8.66 ± 0.39. Consider “TATACACCCGGACACACACACATATATATATATATA [CACACA_site5030]”, for which the “gcPBM binding intensity (ln)” value worked out at 10.36 ± 0.028.

For the sequence “AAAGGTATATATGTGTGTACATATATATATATATAT [XGTACX_site5629]”, the “gcPBM binding intensity (ln)” value was determined as 9.955 ± 0.0071.

“AAAAAAAAAAGACACACACACATAGACCTCCAATAG [CACACA_site7646]”: the “gcPBM binding intensity (ln)” value came to 9.79 ± 0.25. In the case of “GATGAATAAATCAAAGCACACATACACCCACATATA [CACACA_site7986]”, the “gcPBM binding intensity (ln)” value amounted to 9.67 ± 0.13. The result for “TATGAATATCTATACACACACATATATATACTCACT [CACACA_site1597]” reads 9.39 ± 0.36. On to “AAAAAAACATGAAACACACACAAATATATATATATA [CACACA_site1884]”, for which the “gcPBM binding intensity (ln)” value stood at 9.53 ± 0.52. The result for “AAAAAAAAAAAAAACACACACACACGCACATATACA [CACACA_site7288]” reads 10.1 ± 0.3; that for “TTTACATTAAATCACGCACACAAAAAAAAAAAAAAA [CACACA_site2418]”, 8.94 ± 0.37; that for “TTGCCATTAATTTATACACACACATTTTAATTTTTT [CACACA_site8150]”, 9.16 ± 0.39. The result for “TTTCCCATAGGAAAAACACACATATATTATATATAA [CACACA_site1981]” reads 8.57 ± 0.4; that for “ACAAAAAAAATAAGCACACATATATATATATATATA [CACACA_site816]”, 10.1 ± 0.38. The figure for “GTTTGGTGGTGTTTTGGTACGTACGGGGGGGTATGT [XGTACX_site1983]” is 10.9 ± 0.18. As to “AAGCATACATCAAGCACACACACACCCACACCCACA [CACACA_site372]”, the “gcPBM binding intensity (ln)” value was 10.3 ± 0.42. Turning to “AAAAATTATGGACACACACACATATATATATATATT [CACACA_site4717]”, the “gcPBM binding intensity (ln)” value was determined as 9.8 ± 0.11. With “AAAACAAACAGACACACACACATATATATATATATA [CACACA_site3655]”, the “gcPBM binding intensity (ln)” value was found to be 10.4 ± 0.24. The result for “ATCAAATAATAGCAAACACACAAAAAATAAAAAAAA [CACACA_site4146]” reads 9.04 ± 0.47.

Turning to “TATTAAACTGGACACACACACACACCCATATATAAA [CACACA_site4579]”, the “gcPBM binding intensity (ln)” value is 10.15 ± 0.021. The figure for “CACGCACGCACATACACACACATACACATATAAATA [CACACA_site6907]” is 9.72 ± 0.45.

With “TTGAAGGTGGCAATGTGTACATAGAATAACCAGTGC [XGTACX_site4738]”, the “gcPBM binding intensity (ln)” value is 9.15 ± 0.54.

On to “ATAAAACCAACATAGAGTACAGATCGACTATGTTTC [XGTACX_site4329]”, for which the “gcPBM binding intensity (ln)” value was 9.05 ± 0.47.

Turning to “ATTTTTTTTATTCAATGTACTTTTTTTTATATATAT [XGTACX_site4978]”, the “gcPBM binding intensity (ln)” value is 8.8 ± 0.45. “AATTAAATTACTTATACACACATAAAATGGGTGTAT [CACACA_site4703]”: the “gcPBM binding intensity (ln)” value came out at 8.97 ± 0.37. On to “TATAAAAAAATATATATATATATTATATGTGTAGAA [TGCATGCA_negctrl_site391]”, for which the “gcPBM binding intensity (ln)” value was 8.71 ± 0.54. “TATAAATACAGATACACACACACACCGATATATATA [CACACA_site5271]”: the “gcPBM binding intensity (ln)” value came to 9.94 ± 0.18. As to “CAAAAAAAATAAAACACACACACAAAAAAATAAAAA [CACACA_site466]”, the “gcPBM binding intensity (ln)” value is 9.84 ± 0.31. “AATGGTCTTTTCAACACACGTACATAAAAATATTAT [CACACA_site2571]”: the “gcPBM binding intensity (ln)” value worked out at 8.79 ± 0.44.

On to “AAAAAATTAGATTATGCACACACACTAATAAATAAT [CACACA_site8604]”, for which the “gcPBM binding intensity (ln)” value worked out at 9.38 ± 0.32. The result for “TTTTTTTAATGATATTGTACATTAATAAAAAATATG [XGTACX_site1719]” reads 8.12 ± 0.59. Take “TGAACACGCACAAATACACACAAAAAAAATAAATAA [CACACA_site6257]”: the “gcPBM binding intensity (ln)” value was determined as 9.31 ± 0.49.

In the case of “TATATATATATAGACACACACACACCCATATATATA [CACACA_site4117]”, the “gcPBM binding intensity (ln)” value was 9.94 ± 0.23. The figure for “ATATATTTTGTTATGGTGCGTAAGAAATATATTCTT [GTGCAC_site9825]” is 8.73 ± 0.43. The result for “ATATATATATATAACACACGCAAAAAAATTAAATAA [CACACA_site1400]” reads 9.16 ± 0.38. The result for “CAAAAGGATAGGCACACACACACACCCATATATATA [CACACA_site2199]” reads 10.2 ± 0.23; that for “TTATAATATTCATAAGGTACAGTTTATATATGTTAT [XGTACX_site8442]”, 8.68 ± 0.4.

For the sequence “TATCTGTATTTGTATACACACAAATGTATTTATTTA [CACACA_site4830]”, the “gcPBM binding intensity (ln)” value is 8.94 ± 0.44.
